Measurements: PubChem BioAssay (NCATS)
Inconclusive results are not listed. Unless noted, calls come from the whole dose curve; as a rule, active = well fitted curve in either direction with a large enough effect (not every such curve was filed as active); inconclusive = small, poorly fitted or top-dose-only effect, or another doubt; inactive = flat fitted curve, though single readings scatter.

How the values were obtained:
[1] = AP1 Signaling Pathway (AID 357); settings: ME-180 AP-1-bla reporter, EGF-induced, beta-lactamase ratio, 5 h; at 17.2 µM (top of the series) unless noted;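 note: ME-180 reporter cells stimulated with EGF at its EC50 level; % is set by controls: 0 for no effect and ±100 for the full control effect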
How it was run: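 A ratiometric CCF4 readout (405 nm excitation; 460 and 530 nm emission) quantified AP-1-driven beta-lactamase in ME-180 cells after 5 h with compound and EC50 EGF; AC50 values were derived for activators and inhibitors.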

[2] = NFAT Signaling Pathway (AID 444); settings: Jurkat NFAT-bla M1, carbachol, beta-lactamase ratio, 5 h; at 17.2 µM (top of the series) unless noted;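 note: carbachol stimulus at about its EC50 of 1 µM final; % is set by controls: 0 for no effect and ±100 for the full control effect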
How it was run: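 Read-out: CCF4 FRET ratio (460 nm/530 nm) after 1 h RT dye loading, used for %activity and AC50 from titration series. Cells: Jurkat NFAT-β-lactamase/M1 line, treated with compound plus 1 uM carbachol for 5 h, 37 °C.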

[3] = Stat Signaling Pathway (AID 446); settings: ME-180 (cervical carcinoma) SIE beta-lactamase reporter, IL-6 stimulated, 5 h; at 17.2 µM (top of the series) unless noted;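 note: ME-180 cervical cancer cells given 40 pM IL-6 alongside compound; SIE-controlled beta-lactamase reporter measured as 460/530 nm FRET emission ratio; % is set by controls: 0 for no effect and ±100 for the full control effect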
How it was run: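 IL-6/STAT signaling read in ME-180 cells via an SIE beta-lactamase reporter. Stimulus was 40 pM IL-6 (its AC50) for 5 hrs, so both activation and inhibition register.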

[4] = molecular target: Glucocorticoid receptor (Homo sapiens) (UniProt P04150); assay: GR-GFP Redistribution (AID 450;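 active = compounds whose dose series gives a full or clear partial fitted curve of increased nuclear translocation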; note: potency is the fitted concentration of half-maximal effect)
Sequence of Glucocorticoid receptor (Homo sapiens) (P04150 whole entry, looked up): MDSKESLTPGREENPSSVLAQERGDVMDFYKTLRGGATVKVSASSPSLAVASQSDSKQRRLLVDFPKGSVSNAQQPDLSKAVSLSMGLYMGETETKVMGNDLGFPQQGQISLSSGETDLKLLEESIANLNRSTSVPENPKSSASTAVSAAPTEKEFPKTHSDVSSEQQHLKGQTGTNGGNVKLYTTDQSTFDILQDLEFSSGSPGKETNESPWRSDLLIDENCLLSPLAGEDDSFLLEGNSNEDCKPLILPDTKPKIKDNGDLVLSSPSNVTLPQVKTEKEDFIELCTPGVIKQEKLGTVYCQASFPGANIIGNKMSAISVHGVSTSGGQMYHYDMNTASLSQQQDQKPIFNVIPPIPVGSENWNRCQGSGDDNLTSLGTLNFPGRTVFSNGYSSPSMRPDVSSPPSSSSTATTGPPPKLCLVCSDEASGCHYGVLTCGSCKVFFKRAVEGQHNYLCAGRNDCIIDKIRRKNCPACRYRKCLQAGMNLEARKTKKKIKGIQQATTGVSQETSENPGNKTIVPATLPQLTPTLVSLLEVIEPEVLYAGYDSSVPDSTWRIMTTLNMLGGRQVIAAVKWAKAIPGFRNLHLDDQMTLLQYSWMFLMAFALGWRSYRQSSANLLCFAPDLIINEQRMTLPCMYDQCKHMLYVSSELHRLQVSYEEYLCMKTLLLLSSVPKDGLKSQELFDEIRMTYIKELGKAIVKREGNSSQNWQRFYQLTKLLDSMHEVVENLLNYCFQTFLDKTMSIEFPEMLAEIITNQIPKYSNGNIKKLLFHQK

COc1ccccc1C1(CC(=O)N2CCOCC2)CCOC(C(C)C)C1 (stereo not given)
inactive: activity change, negative = inhibition [1] 3.63% | activity change, negative = inhibition [2] 13.2% | activity, negative = inhibition [3] -0.0907% | Potency [4] > 20.6 µM

C=CCOC(=O)C1=C(C)NC(SCC(=O)Nc2ccc(C)c(Cl)c2)=C(C#N)C1c1ccco1 (stereo not given)
inactive: activity change, negative = inhibition [1] -4.79% | activity change, negative = inhibition [2] 7.32% | activity, negative = inhibition [3] 6.22% | Potency [4] > 20.6 µM

Cn1ncc2nc[nH]c(=O)c21
inactive: activity change, negative = inhibition [1] 0.993% | activity change, negative = inhibition [2] -1.7% | activity, negative = inhibition [3] 7.35% | Potency [4] > 20.6 µM

O=C(O)CC(C(=O)N(c1ccccc1)c1ccccc1)N1CCOCC1 (stereo not given)
inactive: activity change, negative = inhibition [1] -5.33% | activity change, negative = inhibition [2] -0.593% | activity, negative = inhibition [3] 8.75% | Potency [4] > 20.6 µM

COc1ccc(C(=O)N2CCCC(c3ccccc3)C2)cc1 (stereo not given)
inactive: activity change, negative = inhibition [1] -9.81% | activity change, negative = inhibition [2] 18.5% | activity, negative = inhibition [3] 2.57% | Potency [4] > 20.6 µM

COc1ccc(OC)c(C2/C(=C(/O)c3ccc(C)cc3)C(=O)C(=O)N2Cc2ccco2)c1 (stereo not given)
inactive: activity change, negative = inhibition [1] -0.882% | activity change, negative = inhibition [2] -17.7% | activity, negative = inhibition [3] -18.2% | Potency [4] > 20.6 µM

COC(=O)C(C)Sc1nc2c(c(=O)n(C)c(=O)n2C)n1CCC(C)C (stereo not given)
inactive: activity change, negative = inhibition [1] -4.73% | activity change, negative = inhibition [2] 7.85% | activity, negative = inhibition [3] -10.8% | Potency [4] > 20.6 µM

Cc1ccc(N(CC(O)CN(C)C)S(=O)(=O)c2ccccc2)cc1 (stereo not given)
inactive: activity change, negative = inhibition [1] -7.29% | activity change, negative = inhibition [2] -10.3% | activity, negative = inhibition [3] 1.04% | Potency [4] > 20.6 µM

CCOC(=O)C1=C(CSc2nc(C)cc(C)c2C#N)OC(N)=C(C#N)C1c1cccs1 (stereo not given)
inactive: activity change, negative = inhibition [1] 18.8% | activity change, negative = inhibition [2] -27.2% | activity, negative = inhibition [3] -6.58% | Potency [4] > 20.6 µM

CCN(CC)CCCN1C(=O)C(O)=C(C(=O)c2ccc(C)o2)C1c1ccc(C)o1 (stereo not given)
inactive: activity change, negative = inhibition [1] 5.4% | activity change, negative = inhibition [2] -12.9% | activity, negative = inhibition [3] 9.39% | Potency [4] > 20.6 µM

COc1cc(C2Nc3cccc4cccc(c34)N2)cc(OC)c1OC(C)=O
inactive: activity change, negative = inhibition [1] 19.9% | activity change, negative = inhibition [2] 3.51% | activity, negative = inhibition [3] 9.71% | Potency [4] > 20.6 µM

Nc1nnnn1N=C1CCCCC1
inactive: activity change, negative = inhibition [1] -7.36% | activity change, negative = inhibition [2] 0.933% | activity, negative = inhibition [3] -8.04% | Potency [4] > 20.6 µM

O=C(Cc1ccc(Cl)cc1)Nc1cccc(-c2nnc(-c3ccco3)o2)c1
inactive: activity change, negative = inhibition [1] -5.69% | activity change, negative = inhibition [2] 11.3% | activity, negative = inhibition [3] -1.67% | Potency [4] > 20.6 µM

C=CCOc1ccc(/C(O)=C2/C(=O)C(=O)N(CCCN3CCOCC3)C2c2ccccc2)cc1 (stereo not given)
inactive: activity change, negative = inhibition [1] -4.92% | activity change, negative = inhibition [2] 12.9% | activity, negative = inhibition [3] -5.01% | Potency [4] > 20.6 µM

C/C(NC(=O)c1ccccc1F)=C1\C(=O)C[C@@H]2[C@H]1C2(C)C
inactive: activity change, negative = inhibition [1] -12.1% | activity change, negative = inhibition [2] -24.9% | activity, negative = inhibition [3] -6.06% | Potency [4] > 20.6 µM

CC1(C)CC(=O)C(C=NCCN2CCN(C(=O)C34CC5CC(CC(C5)C3)C4)CC2)=C(O)C1
inactive: activity change, negative = inhibition [1] -9.89% | activity change, negative = inhibition [2] 9.88% | activity, negative = inhibition [3] 7.24% | Potency [4] > 20.6 µM

COC(=O)CSCC(=O)Nc1cc2c(cc1C(C)=O)OCO2
inactive: activity change, negative = inhibition [1] -1.75% | activity change, negative = inhibition [2] 29.7% | activity, negative = inhibition [3] 9.85% | Potency [4] > 20.6 µM

CCCCOc1ccc(CSC(CC(=O)O)C(=O)O)cc1 (stereo not given)
inactive: activity change, negative = inhibition [1] 11.3% | activity change, negative = inhibition [2] 11.2% | activity, negative = inhibition [3] 1.48% | Potency [4] > 20.6 µM

Cc1cc(C)cc(-n2c3nc4ccccc4nc3c3c(=O)n(Cc4ccco4)cnc32)c1
inactive: activity change, negative = inhibition [1] 8.24% | activity change, negative = inhibition [2] -18.2% | activity, negative = inhibition [3] -16.9% | Potency [4] > 20.6 µM

CCCCCC(=O)N1CC2(C)CN(C(=O)CCCCC)CC(C)(C1)C2=O
inactive: activity change, negative = inhibition [1] 4.08% | activity change, negative = inhibition [2] -13.6% | activity, negative = inhibition [3] 5.3% | Potency [4] > 20.6 µM

CC(C)OC(=O)CC1=NC(=O)CS1
inactive: activity change, negative = inhibition [1] 3.43% | activity change, negative = inhibition [2] 8.36% | activity, negative = inhibition [3] 9.47% | Potency [4] > 20.6 µM

C=CCn1c(-c2ccc(OC)c(OC)c2)n[nH]c1=S
inactive: activity change, negative = inhibition [1] 1.93% | activity change, negative = inhibition [2] 9.3% | activity, negative = inhibition [3] -10.7% | Potency [4] > 20.6 µM

COc1ccc(N2C(=O)C3C(C2=O)C2C=CC3C23CC3)c(OC)c1 (stereo not given)
inactive: activity change, negative = inhibition [1] 16.2% | activity change, negative = inhibition [2] 5.04% | activity, negative = inhibition [3] 0.0769% | Potency [4] > 20.6 µM

CSc1nc2[nH]c3c(c2c2nncn12)CC(C)(C)OC3
inactive: activity change, negative = inhibition [1] -4.3% | activity change, negative = inhibition [2] -1.24% | activity, negative = inhibition [3] 7.21% | Potency [4] > 20.6 µM

CCCCSc1nc(O)c(C2OC(=O)c3c2ccc(OC)c3OC)c(=O)n1C (stereo not given)
inactive: activity change, negative = inhibition [1] -4.1% | activity change, negative = inhibition [2] 1.82% | activity, negative = inhibition [3] -7.44% | Potency [4] > 20.6 µM
